ANO1 block: inhibitors of mouse TMEM16A calcium-activated chloride channel; Q8BHY3; HEK293 TMEM16A/YFP iodide influx fluorescence, ionomycin; normalized B-score (activity score, 25-100; higher = stronger inhibition) at 10 µM; actives 1.2% (n = 310,000); AID 588511;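 active = ratio plate-corrected score three or more library SD toward inhibition, starting fluorescence score within five deviations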;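 also: score derived from kinetic fluorescence span divided by baseline fluorescence per well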
TLR4-MyD88 BLA: blocks binding of human TLR4 to MyD88; O00206+Q99836; HeLa CL3-4 TLR4/MyD88 BLA complementation, FRET ratio; inhibition, % at 8.4 µM; actives 0.18% (n = 200,000); AID 861; in the data active = inhibition above about 25%
NOD2-RIPK2 inh: NOD2-RIPK2 protein interaction inhibition; CHO BLA complementation NOD2-RIPK2, CCF4 ratio; inhibition, % at 4.98 µM; actives 0.38% (n = 360,000); in the data active = inhibition above about 21%
ANO1 activ: activates or potentiates the mouse TMEM16A chloride channel. B-score at 10 µM. HEK293 TMEM16A/YFP-H148Q/I152L, iodide quench fluorescence; active compounds read low. actives 0.3% (n = 340,000). Q8BHY3;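 active = fluorescence-ratio B-score plate-corrected deviation score at least 3 library SD below zero, with starting fluorescence score within 5 deviations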;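 also: channel opened by trigger with iodide after compound preincubation; score built on the fluorescence ratio of max minus min over baseline; more negative score means more quench and so TMEM16A activation or potentiation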
GRK2 inh: inhibitors of human GRK2 displacing RNA aptamer. bead flow cytometry, FAM-aptamer displacement from GRK2. inhibition of aptamer binding, % at 10 µM. actives 0.59% (n = 330,000). AID 488847;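 active = inhibition of aptamer binding above 40%, roughly 3 SD of noise, on plates passing a quality check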;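 also: median bead fluorescence of bound FAM aptamer so fluorescent compounds give negative values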
Target sequence (P25098 whole entry, looked up): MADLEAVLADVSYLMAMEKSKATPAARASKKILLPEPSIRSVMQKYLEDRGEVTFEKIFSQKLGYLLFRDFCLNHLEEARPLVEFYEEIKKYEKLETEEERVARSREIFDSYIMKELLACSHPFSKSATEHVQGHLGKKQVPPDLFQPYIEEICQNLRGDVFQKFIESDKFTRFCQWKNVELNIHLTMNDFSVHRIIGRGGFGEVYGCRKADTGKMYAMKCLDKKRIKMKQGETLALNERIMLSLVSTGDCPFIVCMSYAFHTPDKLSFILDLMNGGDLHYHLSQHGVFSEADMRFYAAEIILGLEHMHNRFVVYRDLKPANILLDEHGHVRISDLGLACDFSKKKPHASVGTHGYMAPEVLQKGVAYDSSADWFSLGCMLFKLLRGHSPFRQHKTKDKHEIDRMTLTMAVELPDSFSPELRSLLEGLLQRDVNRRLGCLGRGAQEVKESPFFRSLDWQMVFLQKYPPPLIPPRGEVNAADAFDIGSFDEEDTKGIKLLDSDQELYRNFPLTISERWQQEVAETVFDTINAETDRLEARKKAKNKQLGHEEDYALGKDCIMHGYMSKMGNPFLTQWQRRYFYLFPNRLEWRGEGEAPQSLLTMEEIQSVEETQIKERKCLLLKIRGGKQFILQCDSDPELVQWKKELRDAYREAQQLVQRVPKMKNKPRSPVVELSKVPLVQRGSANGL
TLR9-MyD88 block: inhibitors of human TLR9-MyD88 binding. inhibition, % at 4.98 µM. actives 0.21% (n = 340,000). Q9NR96+Q99836. CHO BLA complementation TLR9-MyD88, CCF4 FRET ratio;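 active = inhibition above the mean over all tested compounds plus 3 SD, cut at about 21% in these data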
GRK2 CP1: human GRK2 inhibition confirmation, cherry pick 1; shares compounds with GRK2 inh; bead-bound GRK2, FAM-aptamer displacement, flow cytometry; aptamer displacement, % at 10 µM; actives 4% (n = 2,000); AID 504451;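 active = aptamer displacement above 40%, near three times the noise of non-fluorescent compounds, on plates passing quality checks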;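 also: negative values mostly reflect intrinsic compound fluorescence rather than true enhancement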
Aptamer quench SP: quenches fluorescent RNA aptamer, GRK2 hit artifact. shares compounds with GRK2 inh. 2,000 tested, under 10 active. AID 504580. Carboxyfluorescein RNA aptamer on beads, flow cytometry quenching; active compounds read low. fluorescence response (% of DMSO), % at 10 µM;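 active = compounds that quench the bead-bound fluorescent RNA probe, cutting fluorescence to under half of the solvent control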;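 also: counterscreen run without GRK2 so only probe quenching by compound is measured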
GRK2 CP2: confirmation of human GRK2 inhibitors binding RNA aptamer site | shares compounds with GRK2 inh | bead-bound GRK2, FAM-aptamer displacement, flow cytometry | inhibition of aptamer binding, % at 10 µM | 360 tested, under 10 active | AID 504782;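 active = inhibition of aptamer binding above 40%, about triple the noise seen with nonglowing compounds, on plates passing quality control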;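 also: negative values mostly come from compounds that fluoresce themselves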
FAM quench CP2: quenches fluorescent RNA aptamer, GRK2 hit artifact | shares compounds with GRK2 inh | carboxyfluorescein RNA aptamer beads, flow cytometry quenching; active compounds read low | fluorescence response vs DMSO, % at 10 µM | 360 tested, under 10 active | AID 588494;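 active = response vs DMSO under 50%, meaning signal dropped by over half, treated as fluorescence quencher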;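 also: labelled aptamer on streptavidin beads without GRK2 as a quench counter-screen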
Of the large screens only hits and unclear results are named; the others gave an inactive call (follow-up assays come after a bar, where shown). Most compounds without a hit are left out; they make up all but 2.2% or so of the library.

CC(=O)Nc1ccc(Nc2c([N+](=O)[O-])c(=O)n(-c3ccccc3)c3ccccc23)cc1	none
Cn1c(SCC(=O)Nc2ccc(NC(=O)c3ccccc3)cc2)nnc1-c1ccncc1	GRK2 inh 62 (no result: TLR4-MyD88 BLA) | GRK2 CP1 inactive | Aptamer quench SP inactive
Cc1ccc(NC(=O)CCNS(=O)(=O)c2ccccc2F)cc1S(=O)(=O)N1CCOCC1	none (no result: TLR4-MyD88 BLA)
O=C(Cc1csc(-c2ccccc2)n1)NCC(=O)Nc1ccc(F)c(F)c1F	none (no result: ANO1 block, TLR4-MyD88 BLA)
Cc1c(NS(=O)(=O)c2cccc(C(=O)NCc3ccccc3Cl)c2)c(=O)n(-c2ccccc2)n1C	none (no result: ANO1 block, TLR4-MyD88 BLA, GRK2 inh) | GRK2 CP1 inactive | Aptamer quench SP inactive
CCCC1(c2ccccc2)NC(=O)N(CC(=O)NCC2COc3ccccc3O2)C1=O (stereo unspecified)	none (no result: ANO1 block, TLR4-MyD88 BLA)
CCC(=O)N1c2ccc(S(=O)(=O)CCC(=O)Nc3ccc(OC)cc3OC)cc2CC1C (stereo unspecified)	ANO1 activ -42 (no result: TLR4-MyD88 BLA) | GRK2 CP2 inactive | FAM quench CP2 inactive
COc1ccc(/C=C/CN2CCN(CCc3ccccc3)C(CCO)C2)cc1 (stereo unspecified)	GRK2 inh 90.0 | GRK2 CP1 inactive | Aptamer quench SP inactive
N#Cc1ccc(-c2ccccc2)nc1SCC(=O)c1cccc(Cl)c1	none
CC1(C(=O)NS(=O)(=O)c2cccs2)CCN1C(=O)Cc1ccccc1 (stereo unspecified)	none (no result: ANO1 block, TLR4-MyD88 BLA, ANO1 activ, GRK2 inh, TLR9-MyD88 block)
CCCCOCCCNC(=O)C[C@@H]1C[C@@]2(C(=O)OC)CCCCC=C2N(Cc2cccc3ccccc23)C1=O	none (no result: ANO1 block, TLR4-MyD88 BLA, ANO1 activ, GRK2 inh, TLR9-MyD88 block)
Cc1onc(-c2ccccc2)c1C(=O)NNC(=O)c1ccccc1	none (no result: ANO1 block, TLR4-MyD88 BLA)
O=C(NCc1ccccc1)Nc1cccn(Cc2ccc(F)cc2)c1=O	none
O=C(CSCc1ccc(Br)cc1)N1CCCC1	none
CCCN1CCN(C(=O)C2CCN(S(=O)(=O)c3c(C)noc3/C=C/c3ccc(C)cc3)CC2)CC1	GRK2 inh 77 (no result: TLR4-MyD88 BLA) | GRK2 CP1 inactive | Aptamer quench SP inactive
Cc1ccn2c(CNCC3OCCc4ccccc43)c(C(=O)N3CCCCCC3)nc2c1 (stereo unspecified)	none | GRK2 CP1 inactive | Aptamer quench SP inactive
Cn1c(CCC(N)=O)nnc1SCC(=O)Nc1ccccc1C(=O)NC1CC1	GRK2 inh 75.0 (no result: ANO1 block, TLR4-MyD88 BLA) | GRK2 CP1 inactive | Aptamer quench SP inactive
COc1ccc(S(=O)(=O)N2CCCCC2)cc1NC(=O)CCC(=O)N1CCC(c2ccccc2)=N1	none (no result: ANO1 block, TLR4-MyD88 BLA, ANO1 activ, GRK2 inh)
O=C(O)c1cccc(NC(=S)NC(NC(=O)c2cccc([N+](=O)[O-])c2)C(Cl)(Cl)Cl)c1 (stereo unspecified)	none (no result: TLR4-MyD88 BLA)
O=C(O)c1ccc(/C=N/Nc2nc3ccccc3[nH]2)cc1	GRK2 inh 95.0 (no result: TLR4-MyD88 BLA) | GRK2 CP1 inactive | Aptamer quench SP inactive
COc1cc(S(=O)(=O)n2cnc3ccccc32)ccc1Br	GRK2 inh 62.0 (no result: TLR4-MyD88 BLA) | GRK2 CP1 inactive | Aptamer quench SP inactive
OC1CCN(C(=S)NCCc2ccccc2)CC1	none
Cc1ccc(OCCSc2cc(C)nc(N)n2)cc1	GRK2 inh 84 | GRK2 CP1 inactive | Aptamer quench SP inactive
O=C(CCS(=O)(=O)c1ccccc1)Nc1nncs1	GRK2 inh 54 (no result: TLR4-MyD88 BLA) | GRK2 CP1 inactive | Aptamer quench SP inactive
COc1ccc(S(=O)(=O)N2CCC(C(=O)NC3CC3)CC2)cc1	none (no result: TLR4-MyD88 BLA)

Assay outcomes deposited in PubChem BioAssay by several laboratories.
